Drawing on PubChem BioAssay, this text covers composite z-score and z-score for five molecules.

Experiment [1] relates to Wnt5a (protein binding on small-molecule microarray). The experiment is described as follows: small molecules binding Wnt5a protein – biophysical, small-molecule microarray, 635/667 nm fluorescence, primary screen (AID 1142).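 Note: fluorescence read at 667 nm with signal to noise per printed feature.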 To be noted: 635 nm fluorescence, higher = more signal.
Experiment [2] is described as follows: ATP-based viability of Huh7 replicon cells – cell-based, CellTiter-Glo luminescence, basal, 48 h, cytotoxicity control for HCV replication inhibitor project, primary screen (AID 1143).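 Note: Huh7 hepatoma cells carrying a hepatitis C replication reporter with no stimulus; test concentration not given here.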 To be noted: higher = more signal, called active from +8 up or from −8 down. (A replicon is a self-replicating genome or part of one, used to study replication in cells.)
The nature of experiment [3]: Pseudomonas biofilm growth suppression – PAO1 strain, BacTiter-Glo luminescence, LB-PBS, primary screen (AID 1144). The settings on record: P. aeruginosa PAO1 biofilm, 12 h, higher = more signal.
A short description of experiment [4]: basal CRE-LacZ reporter activity in PC12 – cell-based, unstimulated, primary screen (AID 1145). The settings on record: no forskolin, luminescence, 4.5 h, higher = more signal, called active from +8 up or from −8 down.
Experiment [5] is described as follows: forskolin-driven CRE-LacZ activity in PC12 – cell-based, CRE-LacZ reporter, forskolin-stimulated, primary screen (AID 1146).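 Note: PC12 cells with 6xCRE LacZ reporter stimulated by forskolin 10 µM; beta-galactosidase reporter signal reflecting CREB driven transcription.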 The settings on record: luminescence, 4.5 h, higher = more signal, called active from +8 up or from −8 down.
For experiment [6], the target named is Streptavidin (Streptomyces avidinii) (UniProt P22629). Briefly: compounds binding control protein streptavidin – biophysical, small-molecule microarray, 635/667 nm fluorescence, artefact control for SMM compound annotation, primary screen (AID 1147).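 Note: signal reflects streptavidin binding to arrayed compounds as a control protein.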 To be noted: higher = more signal.
Sequence of Streptavidin (Streptomyces avidinii) (P22629 whole entry, looked up): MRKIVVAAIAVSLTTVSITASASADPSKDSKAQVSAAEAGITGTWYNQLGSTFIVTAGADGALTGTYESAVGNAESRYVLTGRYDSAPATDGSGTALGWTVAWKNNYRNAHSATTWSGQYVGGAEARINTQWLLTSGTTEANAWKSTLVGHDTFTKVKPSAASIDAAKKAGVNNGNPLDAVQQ
A short description of experiment [7]: probe aInhba binding on compound microarray – biochemical, small-molecule microarray, 635/667 nm fluorescence, primary screen (AID 1148).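 Note: score merges 667nm spot fluorescence with signal-to-noise for antibody binding to printed compounds.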 The settings on record: higher = more signal.
Experiment [8] addresses Torsin-1A (Homo sapiens) (UniProt O14656). Briefly: TOR1A wild-type binding on microarray – cell lysate, small-molecule microarray, lysate, 635/667 nm, primary screen (AID 1149). To be noted: COS7 hTOR1A-WT lysate, 635 nm fluorescence, higher = more signal.
For experiment [9] the target is unchanged. Briefly: torsin A mutant lysate binding on microarrays – cell lysate, small-molecule microarray, COS7 lysate, 635/667 nm fluorescence, primary screen (AID 1150).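 Note: score pools 667 nm emission and signal to noise measuring lysate protein binding.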 To be noted: COS7 hTOR1A mutant lysate, 635 nm fluorescence, higher = more signal.
Experiment [10] relates to Sonic hedgehog protein (Shh). Briefly: Sonic hedgehog microarray binding compounds – biochemical, small-molecule microarray, 635/667 nm fluorescence, primary screen (AID 1151).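 Note: Shh protein binding to compounds spotted on small-molecule microarray slides; score combines spot fluorescence intensity with signal-to-noise across triplicate slides.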 To be noted: 635 nm fluorescence, higher = more signal.
Experiment [11] in a line: optical density shifts of acrAB sulA E. coli – strain DRC41, OD650, 48 h, E. coli filamentation inducer project, primary screen (AID 1152).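 Note: E. coli MC1000 strain DRC41 lacking acrAB efflux pump and sulA.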 The settings on record: higher = more signal, called active from +8 up or from −8 down.
The nature of experiment [12]: probe aLefty1 binding on compound microarray – biochemical, small-molecule microarray, 635/667 nm fluorescence, primary screen (AID 1153).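 Note: score merges spot fluorescence with signal-to-noise ratio from the scanned slide images.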 To be noted: higher = more signal.
Experiment [13] can be described thus: plasmodial surface anion channel blockers, osmotic lysis – cell-based, P. falciparum Indochina, OD700, 1 h, primary screen (AID 1154). To be noted: P. falciparum Indochina infected RBC osmotic lysis, higher = more signal, called active from +8 up or from −8 down.
A short description of experiment [14]: plasmodial surface anion channel blockers, osmotic lysis – cell-based, P. falciparum Indochina, OD700, 2 h, primary screen (AID 1155).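 Note: lysis reports solute entry through the parasite surface anion channel PSAC.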 To be noted: P. falciparum Indochina infected erythrocytes, higher = more signal, called active from +8 up or from −8 down.
The nature of experiment [15]: changes in parasitized red cell lysis, either direction – P. falciparum Indochina, OD700, 3 h, PSAC antagonist project, primary screen (AID 1156). To be noted: P. falciparum-infected erythrocytes, osmotic lysis, higher = more signal, called active from +8 up or from −8 down.
Experiment [16] can be described thus: plasmodial surface anion channel blockers, osmotic lysis – cell-based, P. falciparum Indochina, OD700, 18 h, primary screen (AID 1157). To be noted: P. falciparum Indochina infected erythrocytes, osmotic lysis OD700, 18 h; higher = more signal, called active from +8 up or from −8 down.
Experiment [17] in a line: S6 kinase pathway phospho-S6 level changes – cell-based, A549, cytoblot, luminescence, serum-stimulated, primary screen (AID 1158).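 Note: serum-stimulated A549 lung adenocarcinoma cells; signal is phosphorylated S6 detected by cytoblot immunostaining with HRP secondary.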 To be noted: 5 h, higher = more signal.
Experiment [18] addresses NADPH oxidase 2 (Homo sapiens) (UniProt P04839). The experiment is described as follows: compounds shifting NOX2 Amplex Red fluorescence – cell-based, HEK293-NOX2, PMA-stimulated, NOX inhibitor project, primary screen (AID 1159). Note: test concentration not given here. The settings on record: 45 min, higher = more signal, called active from +8 up or from −8 down.
In experiment [19] the target is NADPH oxidase 4 (Homo sapiens) (UniProt Q9NPH5). Briefly: compounds shifting NOX4 Amplex Red fluorescence – cell-based, HEK293-NOX4, tetracycline-induced, NOX inhibitor project, primary screen (AID 1160). To be noted: HEK293-NOX4, Amplex Red H2O2 fluorescence, 45 min; higher = more signal, called active from +8 up or from −8 down.
Sequence of NADPH oxidase 4 (Homo sapiens) (Q9NPH5 whole entry, looked up): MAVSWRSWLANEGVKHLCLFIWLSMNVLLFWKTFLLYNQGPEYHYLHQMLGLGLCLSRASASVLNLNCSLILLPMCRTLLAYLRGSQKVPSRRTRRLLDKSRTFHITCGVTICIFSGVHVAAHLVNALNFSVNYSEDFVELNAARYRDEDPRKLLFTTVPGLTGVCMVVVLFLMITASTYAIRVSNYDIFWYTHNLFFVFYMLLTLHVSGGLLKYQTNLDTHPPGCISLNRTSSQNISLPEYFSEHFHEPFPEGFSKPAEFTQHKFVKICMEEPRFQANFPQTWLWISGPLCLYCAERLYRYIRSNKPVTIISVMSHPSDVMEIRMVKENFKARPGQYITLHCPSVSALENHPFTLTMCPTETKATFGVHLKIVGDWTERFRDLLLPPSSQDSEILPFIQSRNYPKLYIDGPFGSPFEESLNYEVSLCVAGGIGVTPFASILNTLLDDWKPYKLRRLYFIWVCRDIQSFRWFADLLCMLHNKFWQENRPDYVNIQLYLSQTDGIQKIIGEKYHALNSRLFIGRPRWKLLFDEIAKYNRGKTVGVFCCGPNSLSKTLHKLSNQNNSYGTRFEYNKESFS
Experiment [20] concerns the target NADPH oxidase 5 (Homo sapiens) (UniProt Q96PH1). Briefly: compounds shifting NOX5 Amplex Red fluorescence – cell-based, HEK293-NOX5, NOX inhibitor project, primary screen (AID 1161). The settings on record: HEK293-NOX5, ionomycin, 45 min, higher = more signal.

SMILES strings stand for the structures. The source made the active and inactive calls. Unless noted, the rule behind the calls is not given here.

Sequence of Torsin-1A (Homo sapiens) (O14656 whole entry, looked up): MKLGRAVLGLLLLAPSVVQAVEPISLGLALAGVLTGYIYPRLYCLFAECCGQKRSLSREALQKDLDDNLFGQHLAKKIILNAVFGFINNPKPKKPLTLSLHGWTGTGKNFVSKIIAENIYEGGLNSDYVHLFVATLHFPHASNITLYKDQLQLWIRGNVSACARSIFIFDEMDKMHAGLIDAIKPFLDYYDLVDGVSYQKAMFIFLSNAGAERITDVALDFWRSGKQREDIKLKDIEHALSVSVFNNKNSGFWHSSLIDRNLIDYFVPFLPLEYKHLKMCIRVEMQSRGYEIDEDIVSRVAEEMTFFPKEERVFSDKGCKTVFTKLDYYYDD
Sequence of NADPH oxidase 5 (Homo sapiens) (Q96PH1 whole entry, looked up): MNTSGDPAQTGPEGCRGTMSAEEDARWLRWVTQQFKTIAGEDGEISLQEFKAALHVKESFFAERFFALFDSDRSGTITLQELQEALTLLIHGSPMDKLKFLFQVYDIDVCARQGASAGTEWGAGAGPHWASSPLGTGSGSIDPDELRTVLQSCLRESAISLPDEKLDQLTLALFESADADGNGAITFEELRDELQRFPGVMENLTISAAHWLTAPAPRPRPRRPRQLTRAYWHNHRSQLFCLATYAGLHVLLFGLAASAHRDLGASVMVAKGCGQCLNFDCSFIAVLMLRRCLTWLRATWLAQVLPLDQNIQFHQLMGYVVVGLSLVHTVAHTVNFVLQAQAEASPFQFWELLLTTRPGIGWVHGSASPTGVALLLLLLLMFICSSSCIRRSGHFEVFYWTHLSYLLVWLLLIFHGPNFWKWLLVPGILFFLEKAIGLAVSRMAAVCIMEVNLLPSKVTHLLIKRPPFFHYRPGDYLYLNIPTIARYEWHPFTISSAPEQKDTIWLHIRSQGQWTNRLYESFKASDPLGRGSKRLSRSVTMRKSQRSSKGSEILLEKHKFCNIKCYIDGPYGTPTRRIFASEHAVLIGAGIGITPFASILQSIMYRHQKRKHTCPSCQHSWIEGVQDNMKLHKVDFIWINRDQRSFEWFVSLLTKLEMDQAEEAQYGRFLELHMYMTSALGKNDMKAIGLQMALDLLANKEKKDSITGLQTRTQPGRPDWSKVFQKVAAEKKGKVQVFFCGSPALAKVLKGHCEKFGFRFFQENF
Sequence of NADPH oxidase 2 (Homo sapiens) (P04839 whole entry, looked up): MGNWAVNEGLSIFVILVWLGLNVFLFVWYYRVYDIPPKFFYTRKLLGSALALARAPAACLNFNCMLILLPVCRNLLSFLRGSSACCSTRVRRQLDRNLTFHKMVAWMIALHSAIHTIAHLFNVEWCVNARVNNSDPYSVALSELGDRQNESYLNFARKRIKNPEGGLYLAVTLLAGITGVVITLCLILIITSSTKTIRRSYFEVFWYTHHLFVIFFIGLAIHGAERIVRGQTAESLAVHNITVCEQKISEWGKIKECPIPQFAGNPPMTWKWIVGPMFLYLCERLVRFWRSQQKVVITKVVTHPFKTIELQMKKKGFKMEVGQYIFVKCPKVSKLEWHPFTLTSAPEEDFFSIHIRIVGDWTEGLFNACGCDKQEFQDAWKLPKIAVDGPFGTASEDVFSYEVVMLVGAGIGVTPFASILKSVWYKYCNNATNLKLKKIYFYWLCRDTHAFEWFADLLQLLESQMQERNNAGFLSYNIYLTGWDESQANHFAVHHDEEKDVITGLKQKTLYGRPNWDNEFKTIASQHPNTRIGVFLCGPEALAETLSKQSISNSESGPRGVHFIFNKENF

On to `O=C1OCCC=C[C@H]2OC34C=CCN(c5ccc(Cl)cc5)C(=O)[C@H]3N(CCO)C(=O)[C@@H]4C12` (stereo not given in full), for which the composite z-score in experiment [1] was -0.524; in experiment [6], -1.23; in experiment [7], -0.159; with Torsin-1A (Homo sapiens) [8] it was -1.97; in the experiment with Torsin-1A (Homo sapiens) [9] it was -0.0899; in [10], -0.524. In experiment [12], this molecule yielded a composite z-score of -0.0501. The z-score is 0.373 (inactive) in experiment [2]; 0.108 (inactive) in [3]; -0.228 (inactive) in [4]; -0.256 (inactive) in experiment [5]; -0.232 (inactive) in experiment [11]; 0.773 (inactive) in experiment [13]. Further, the z-score in [14] is 0.183 (inactive); in experiment [15], 0.766 (inactive); in experiment [16], 0.355 (inactive); in experiment [17], -0.509; in experiment [18], 1.69 (inactive); in experiment [19] it was -0.0621 (inactive). The z-score in experiment [20] was determined as 1.48.

For the molecule `COCCOC(=O)N1C(=O)[C@@]2(c3cc(C#CCC(C(=O)OC)C(=O)OC)ccc31)[C@H](C(N)=O)[C@H]1C(=O)O[C@H](c3ccccc3)[C@H](c3ccccc3)N1[C@@H]2c1ccc(OCCO)cc1`, the composite z-score in [1] was 0.787; in experiment [6], 0.528; in experiment [7], 0.105; in the experiment with Torsin-1A (Homo sapiens) [8], 0.704; with Torsin-1A (Homo sapiens) [9] it was 0.643; in experiment [10], 1.07. The same molecule showed a composite z-score in [12] of 0.146. The z-score was -2.89 (inactive) in experiment [2]; -0.224 (inactive) in experiment [3]; 0.478 (inactive) in experiment [4]; -0.372 (inactive) in experiment [5]; -0.886 (inactive) in experiment [11]; 28.9 (active) in experiment [13]. Also, the z-score was 16.1 (active) in experiment [14]; -1.71 (inactive) in [15]; 2.01 (inactive) in experiment [16]; -0.275 in [17]; 1.75 (inactive) in experiment [18]; 1.24 (inactive) in experiment [19]. Further, in experiment [20], the z-score came to 0.515.

Take `CCCCCCc1nc(-c2ccc(OC)nc2)cc2c1[Si](C(C)C)(C(C)C)OC2`: the composite z-score is -0.446 in [1]; 0.151 in [6]; -0.0963 in experiment [7]; -0.734 with Torsin-1A (Homo sapiens) [8]; 0.706 with Torsin-1A (Homo sapiens) [9]; -0.0247 in experiment [10]. In addition, the composite z-score in [12] is -0.103. Further, the z-score in experiment [2] was -3.35 (inactive); in experiment [3], -0.757 (inactive); in experiment [4], -0.36 (inactive); in experiment [5], -0.565 (inactive); in experiment [11], -0.45 (inactive); in [13], 2.62 (inactive). Further, the z-score is 0.0409 (inactive) in [14]; -0.484 (inactive) in experiment [15]; -0.179 (inactive) in experiment [16]; 0.366 in experiment [17]; -4.66 (inactive) in experiment [18]; -2.14 (inactive) in experiment [19]. Besides, the z-score in experiment [20] was -4.22.

As to `C=CCOC(=O)[C@H]1[C@@H]2C(=O)O[C@@H](c3ccccc3)[C@@H](c3ccccc3)N2[C@@H](c2ccc(OCCOC(=O)[C@@H]3C[C@@H]4C(=O)N[C@@H](Cc5ccccc5)C(=O)N4[C@@H]3c3ccc(O)cc3)cc2)[C@]12C(=O)Nc1ccccc12`, the composite z-score was 0.5 in experiment [1]; 0.537 in [6]; -0.0762 in experiment [7]; 0.83 with Torsin-1A (Homo sapiens) [8]; 0.8 in the experiment with Torsin-1A (Homo sapiens) [9]; 1.03 in experiment [10]. For the same molecule, the composite z-score in experiment [12] was -0.0235. The z-score was 0.247 (inactive) in [2]; -0.661 (inactive) in experiment [3]; 0.679 (inactive) in [4]; -0.158 (inactive) in [5]; -0.126 (inactive) in experiment [11]; 2.33 (inactive) in [13]. Moreover, the z-score was 0.776 (inactive) in experiment [14]; 1.28 (inactive) in [15]; 0.914 (inactive) in experiment [16]; 0.896 in [17]; 1.48 (inactive) in [18]; 1.14 (inactive) in [19]. Moreover, the z-score in [20] was determined as 2.13.

With `CCOC(=O)C1=CC[C@@H](c2ccccc2)N(S(=O)(=O)C[Si](C)(C)C)[C@H]1c1ccccc1`, the composite z-score in experiment [1] turned out to be 0.389; in [6] it was 1.48; in [7], 0.127; with Torsin-1A (Homo sapiens) [8], 0.899; in the experiment with Torsin-1A (Homo sapiens) [9] it was 0.799; in experiment [10], 0.257. The molecule further yielded a composite z-score in experiment [12] of 0.0437. Moreover, the z-score was -2.78 (inactive) in experiment [2]; -0.667 (inactive) in [3]; -0.63 (inactive) in experiment [4]; 1.56 (inactive) in [5]; -2.2 (inactive) in [11]; 2.05 (inactive) in experiment [13]. Moreover, the z-score is 1.83 (inactive) in [14]; 0.0192 (inactive) in experiment [15]; 0.999 (inactive) in [16]; -0.692 in experiment [17]; 0.324 (inactive) in experiment [18]; -1.26 (inactive) in experiment [19]. The z-score in [20] is 0.839.
